The record followed here is PubChem BioAssay (EPA / NIEHS).

Test [1] is described as follows: ACEA_ER_80hr: ACEA Biosciences xCELLigence Real-Time Cell Analysis on Estrogen Receptor Agonism for Proliferation (AID 2282667; active means hit-call score of the fitted dose curve at least 0.9, where 1 is the maximum). Particulars: T47D proliferation, impedance (xCELLigence), 80 h. An outline of the steps:
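Real-time electrical impedance tracked growth of the human breast line T47D, with the 80 h post-dosing value used. Dosing spanned eight 1:4 steps down from a 100 uM final top concentration, run in duplicate.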

Test [2] can be described thus: ATG_CRE_CIS: Attagene CIS-FACTORIAL HepG2 Assay for human cAMP Responsive Element (CRE) binding protein 3 (AID 2282926). Particulars: HepG2 CRE cis-reporter, Attagene multiplexed mRNA; actives raise or lower the signal. An outline of the steps:
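Assay format: transient reporter transfection of HepG2, 24 h treatment, total RNA isolation with DNase I step. Reporter abundance read by fluorescence after PCR and capillary separation; DMSO-normalised gain or loss fitting.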

For test [3], the target named is CCAAT/enhancer-binding protein beta (Homo sapiens) (UniProt P17676). Put plainly: ATG_C_EBP_CIS: Attagene CIS-FACTORIAL HepG2 Assay for human CCAAT/Enhancer Binding Protein (C/EBP) beta (AID 2282927). Conditions: HepG2 Attagene cis-factorial transcription factor reporter; actives raise or lower the signal. An outline of the steps: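 HepG2 transiently transfected with multiplexed reporter units under cis-regulatory promoters reporting endogenous C/EBPb activity. After 24 h exposure, reporter mRNA assayed by RT-PCR, fluorescent labelling, HpaI digestion and capillary electrophoresis; bidirectional fitting versus DMSO.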
Sequence of CCAAT/enhancer-binding protein beta (Homo sapiens) (P17676 whole entry, looked up): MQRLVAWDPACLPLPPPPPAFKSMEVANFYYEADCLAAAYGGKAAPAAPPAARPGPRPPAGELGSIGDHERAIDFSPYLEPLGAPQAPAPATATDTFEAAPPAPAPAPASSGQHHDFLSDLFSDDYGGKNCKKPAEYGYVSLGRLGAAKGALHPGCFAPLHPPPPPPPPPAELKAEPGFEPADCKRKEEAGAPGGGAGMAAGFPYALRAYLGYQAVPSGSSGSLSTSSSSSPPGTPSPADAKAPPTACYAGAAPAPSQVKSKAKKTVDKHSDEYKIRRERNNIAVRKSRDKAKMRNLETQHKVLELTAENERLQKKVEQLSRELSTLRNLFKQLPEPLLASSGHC

Test [4] is described as follows: ATG_DR4_LXR_CIS: Attagene CIS-FACTORIAL HepG2 Assay for human Liver X Receptor (LXR), DR4 submotif (AID 2282929). Particulars: HepG2 Attagene DR4 cis-reporter, mRNA transcription; actives raise or lower the signal. An outline of the steps:
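HepG2, transient MRTU transfection, cis-element (DR4) promoter; 24 h compound exposure; total RNA → oligo(dT) RT → PCR → 6-FAM primer extension → HpaI cut → CE. Gain/loss vs DMSO, bidirectional fit.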

Test [5] concerns the target Aryl hydrocarbon receptor (Homo sapiens) (UniProt P35869). Put plainly: ATG_Ahr_CIS: Attagene CIS-FACTORIAL HepG2 Assay for human Aryl Hydrocarbon Receptor (Ahr) (AID 2282930). Particulars: HepG2 AhR cis-factorial reporter transcription; actives raise or lower the signal. An outline of the steps: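 HepG2 cells transiently transfected with cis-element-driven multiplexed reporter units; endogenous AhR activity read as reporter mRNA 24 h after dosing, via RT-PCR, 6-FAM labelling, HpaI digestion and capillary electrophoresis. Bidirectional fit relative to DMSO.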

The nature of test [6]: ATG_AP_1_CIS: Attagene CIS-FACTORIAL HepG2 Assay for human Activator Protein 1 (AP-1) (AID 2282931). Particulars: HepG2 Attagene cis-factorial AP-1 reporter mRNA; actives raise or lower the signal. Summed up:
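Transient MRTU transfection of HepG2 → 24 h chemical treatment → RNA isolation, RT-PCR, 6-FAM labelling, HpaI digest → capillary electrophoresis. Fit: bidirectional, DMSO negative control.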

Test [7] in a line: ATG_AP_2_CIS: Attagene CIS-FACTORIAL HepG2 Assay for human Activator Protein 2 (AP-2) (AID 2282932). Particulars: HepG2 AP-2 cis-reporter, Attagene transcription factor profiling; actives raise or lower the signal. An outline of the steps: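 Read-out: fluorescent reporter mRNA via RT-PCR and capillary electrophoresis, 24 h post-dose in transiently transfected HepG2. Endogenous factors drive cis-promoter reporters; gain or loss of signal fitted bidirectionally against DMSO.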

A short description of test [8]: ATG_BRE_CIS: Attagene CIS-FACTORIAL HepG2 Assay for human Bone Morphogenetic Protein (BMP) Response Element (BRE) (AID 2282933). Particulars: HepG2 BMP response element reporter, Attagene transcription factor profiling; actives raise or lower the signal. Summed up: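 Endogenous transcription factor activity read in transiently transfected HepG2 cells after 24 h chemical exposure. Bidirectional curve fitting against DMSO; readout is reporter transcript level by RT-PCR with capillary electrophoresis of labelled products.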

For test [9], the target named is Retinoic acid receptor alpha (Homo sapiens) (UniProt P10276). Put plainly: ATG_DR5_RAR_CIS: Attagene CIS-FACTORIAL HepG2 Assay for human Retinoic Acid Receptor Alpha (RARE), DR5 submotif (AID 2282934).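 On AC50: reporter responds to endogenous RAR alpha beta and gamma in HepG2 not RARA alone.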 Conditions: HepG2 Attagene cis-factorial RARE DR5 reporter, mRNA; actives raise or lower the signal. An outline of the steps: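 HepG2 cells transiently transfected with multiplexed reporter units; DR5 cis-element drives reporter through endogenous transcription factors. After 24 h dosing, reporter mRNA quantified by RT-PCR, fluorescent labeling, HpaI digestion and capillary electrophoresis; bidirectional fitting versus DMSO.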
Sequence of Retinoic acid receptor alpha (Homo sapiens) (P10276 whole entry, looked up): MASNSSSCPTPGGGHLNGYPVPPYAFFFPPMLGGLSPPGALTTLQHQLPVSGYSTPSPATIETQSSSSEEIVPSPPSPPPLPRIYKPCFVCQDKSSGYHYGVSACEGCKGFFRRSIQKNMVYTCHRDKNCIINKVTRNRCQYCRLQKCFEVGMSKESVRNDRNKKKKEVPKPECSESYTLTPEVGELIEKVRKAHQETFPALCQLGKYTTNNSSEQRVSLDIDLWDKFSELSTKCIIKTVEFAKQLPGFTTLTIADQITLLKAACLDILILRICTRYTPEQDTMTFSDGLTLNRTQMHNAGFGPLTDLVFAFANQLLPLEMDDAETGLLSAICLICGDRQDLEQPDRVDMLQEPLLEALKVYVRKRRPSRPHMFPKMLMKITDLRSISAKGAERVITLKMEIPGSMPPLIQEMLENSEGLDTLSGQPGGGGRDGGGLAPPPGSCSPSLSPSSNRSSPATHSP

In test [10] the target is Transcription factor E2F1 (Homo sapiens) (UniProt Q01094). Put plainly: ATG_E2F_CIS: Attagene CIS-FACTORIAL HepG2 Assay for human E2F Transcription Factor 1 (AID 2282935). Conditions: HepG2 Attagene cis-reporter, E2F reporter RNA transcripts; actives raise or lower the signal. An outline of the steps:
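Transient MRTU transfection of HepG2; 24 h compound exposure; RNA → oligo(dT) RT → PCR → FAM label → HpaI cut → CE fluorescence. Gain/loss of signal fit against DMSO.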

Test [11] can be described thus: ATG_E_Box_CIS: Attagene CIS-FACTORIAL HepG2 Assay for human Enhancer Box (E-box) (AID 2282936). Particulars: HepG2 E-box cis-reporter transcription, actives raise or lower the signal. Summed up:
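Transiently transfected HepG2, endogenous TF-driven reporters, 24 h dosing. Readout: RT-PCR plus capillary electrophoresis of fluorescent reporter fragments. Gain or loss of signal fitted bidirectionally against DMSO baseline.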

Test [12] is described as follows: ATG_M_61_CIS: Attagene CIS-FACTORIAL HepG2 Assay for M61 Transcription Factor (Internal Marker) (AID 2282937). Particulars: HepG2 Attagene CIS-FACTORIAL M61 internal marker reporter; actives raise or lower the signal. Summed up:
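Human liver HepG2, transient MRTU transfection (cis promoter elements), 24 h compound. Total RNA → oligo(dT) RT → PCR → FAM label → HpaI → CE. Internal background marker; bidirectional fitting, DMSO = baseline.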

The nature of test [13]: ATG_EGR_CIS: Attagene CIS-FACTORIAL HepG2 Assay for human Early Growth Response 1 (EGR1) (AID 2282938). Conditions: HepG2 Attagene CIS-FACTORIAL EGR reporter mRNA; actives raise or lower the signal. Summed up:
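Transient transfection of human HepG2 with multiple cis-regulated reporter units, chemical exposure 24 h, total RNA isolated. Reverse transcription, PCR, fluorescent labelling and capillary electrophoresis quantify reporter transcripts; activity fitted bidirectionally against DMSO.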

A short description of test [14]: ATG_M_19_CIS: Attagene CIS-FACTORIAL HepG2 Assay for M19 Transcription Factor (Internal Marker) (AID 2282939). Particulars: HepG2 Attagene CIS-FACTORIAL M19 internal marker reporter; actives raise or lower the signal. An outline of the steps:
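Internal marker readout, fitted in both directions against DMSO, from HepG2 cells carrying transfected cis-element reporter constructs; RT-PCR and capillary electrophoresis of reporter mRNA after 24 h exposure.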

Test [15] can be described thus: ATG_ERE_CIS: Attagene CIS-FACTORIAL HepG2 Assay for Estrogen Response Element (ERE) (AID 2282940). Conditions: HepG2 ERE cis-reporter, Attagene RNA transcript; actives raise or lower the signal. Summed up:
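After 24 h compound treatment, RNA from transfected HepG2 cells was reverse-transcribed, reporter cDNA PCR-amplified, FAM-labelled, HpaI-cut and resolved by capillary electrophoresis. ERE-driven cis reporter transcripts reflect endogenous factors; gain or loss scored against DMSO.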

The nature of test [16]: ATG_Ets_CIS: Attagene CIS-FACTORIAL HepG2 Assay for human Erythroblast Transformation Specific (ETS) (AID 2282941). Particulars: HepG2 ETS cis-reporter transcription, actives raise or lower the signal. An outline of the steps:
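Bidirectional fit versus DMSO of reporter mRNA signal, detected by RT-PCR and capillary electrophoresis in HepG2 cells transiently transfected with cis-element reporters and dosed 24 h.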

For test [17], the target named is Hepatocyte nuclear factor 3-beta (Homo sapiens) (UniProt Q9Y261). Put plainly: ATG_FoxA2_CIS: Attagene CIS-FACTORIAL HepG2 Assay for human Forkhead box A2 (FOXA2) (AID 2282942). Conditions: HepG2 cis-reporter transcription factor activity, 24 h; actives raise or lower the signal. Summed up: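 Transient MRTU transfection of HepG2 liver cells; 24 h treatment; total RNA → oligo(dT) RT → PCR → FAM primer extension → HpaI cut → CE. Bidirectional fit vs DMSO.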
Sequence of Hepatocyte nuclear factor 3-beta (Homo sapiens) (Q9Y261 whole entry, looked up): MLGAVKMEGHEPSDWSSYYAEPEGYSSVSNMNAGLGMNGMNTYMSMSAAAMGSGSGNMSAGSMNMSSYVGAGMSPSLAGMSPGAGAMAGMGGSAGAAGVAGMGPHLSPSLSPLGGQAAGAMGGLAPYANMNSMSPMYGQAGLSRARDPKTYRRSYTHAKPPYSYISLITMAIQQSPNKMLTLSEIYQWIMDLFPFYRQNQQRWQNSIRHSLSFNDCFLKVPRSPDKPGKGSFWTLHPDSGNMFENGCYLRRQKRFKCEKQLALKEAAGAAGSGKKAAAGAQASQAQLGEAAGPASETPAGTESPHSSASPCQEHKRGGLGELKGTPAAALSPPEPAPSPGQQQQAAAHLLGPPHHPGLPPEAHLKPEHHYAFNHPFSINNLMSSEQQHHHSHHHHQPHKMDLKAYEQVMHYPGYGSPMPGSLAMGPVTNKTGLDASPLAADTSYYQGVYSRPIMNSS

Test [18] in a line: ATG_FoxO_CIS: Attagene CIS-FACTORIAL HepG2 Assay for human Forkhead box O (FoxO) (AID 2282943). Particulars: HepG2 Attagene cis-reporter, FoxO element, mRNA; actives raise or lower the signal. An outline of the steps: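 HepG2 cells transiently transfected with cis-element-driven reporter units report endogenous FoxO activity. After 24 h chemical exposure, reporter mRNA quantified by RT-PCR, fluorescent labeling, HpaI digestion and capillary electrophoresis; bidirectional fit versus DMSO.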

Test [19] in a line: ATG_GATA_CIS: Attagene CIS-FACTORIAL HepG2 Assay for human GATA Binding Protein (AID 2282944). Particulars: HepG2 GATA cis-element reporter, Attagene multiplex mRNA; actives raise or lower the signal. An outline of the steps: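 Reporter transcripts from a GATA cis-regulated unit, among multiplexed reporters in transfected HepG2 cells, were measured by RT-PCR with capillary electrophoresis after 24 h dosing. Induction or loss scored relative to DMSO.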

Test [20] can be described thus: ATG_CMV_CIS: Attagene CIS-FACTORIAL HepG2 Assay for human CMV (Internal Marker) (AID 2282928).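 Further: endpoint acts as a background internal control marker rather than a target.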 Particulars: HepG2 CMV promoter reporter, transcription factor profiling; actives raise or lower the signal. Summed up:
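Reporter transcripts from transfected HepG2 cells are isolated after 24 h of chemical dosing, reverse-transcribed and amplified. Fragments labeled with 6-FAM are cut with HpaI and quantified by capillary electrophoresis; DMSO defines baseline.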

Each structure is given as a SMILES string. Inconclusive results are not listed. Active and inactive are the calls of the source. How the source made its calls, unless noted: active means hit-call score of the fitted dose curve at least 0.9, where 1 is the maximum; inactive means score below 0.9.

Sequence of Transcription factor E2F1 (Homo sapiens) (Q01094 whole entry, looked up): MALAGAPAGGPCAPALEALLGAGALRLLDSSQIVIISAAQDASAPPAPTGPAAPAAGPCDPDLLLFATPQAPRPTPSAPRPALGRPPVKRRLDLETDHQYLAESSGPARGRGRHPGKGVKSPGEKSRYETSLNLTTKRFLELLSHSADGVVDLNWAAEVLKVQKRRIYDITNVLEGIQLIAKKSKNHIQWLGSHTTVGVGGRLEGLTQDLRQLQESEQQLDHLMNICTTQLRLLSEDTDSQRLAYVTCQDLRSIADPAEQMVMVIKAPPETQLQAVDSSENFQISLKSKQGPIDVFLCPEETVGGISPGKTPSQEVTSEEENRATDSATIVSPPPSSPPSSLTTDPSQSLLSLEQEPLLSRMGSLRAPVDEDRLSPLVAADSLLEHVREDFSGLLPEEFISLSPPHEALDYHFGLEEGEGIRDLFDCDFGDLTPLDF
Sequence of Aryl hydrocarbon receptor (Homo sapiens) (P35869 whole entry, looked up): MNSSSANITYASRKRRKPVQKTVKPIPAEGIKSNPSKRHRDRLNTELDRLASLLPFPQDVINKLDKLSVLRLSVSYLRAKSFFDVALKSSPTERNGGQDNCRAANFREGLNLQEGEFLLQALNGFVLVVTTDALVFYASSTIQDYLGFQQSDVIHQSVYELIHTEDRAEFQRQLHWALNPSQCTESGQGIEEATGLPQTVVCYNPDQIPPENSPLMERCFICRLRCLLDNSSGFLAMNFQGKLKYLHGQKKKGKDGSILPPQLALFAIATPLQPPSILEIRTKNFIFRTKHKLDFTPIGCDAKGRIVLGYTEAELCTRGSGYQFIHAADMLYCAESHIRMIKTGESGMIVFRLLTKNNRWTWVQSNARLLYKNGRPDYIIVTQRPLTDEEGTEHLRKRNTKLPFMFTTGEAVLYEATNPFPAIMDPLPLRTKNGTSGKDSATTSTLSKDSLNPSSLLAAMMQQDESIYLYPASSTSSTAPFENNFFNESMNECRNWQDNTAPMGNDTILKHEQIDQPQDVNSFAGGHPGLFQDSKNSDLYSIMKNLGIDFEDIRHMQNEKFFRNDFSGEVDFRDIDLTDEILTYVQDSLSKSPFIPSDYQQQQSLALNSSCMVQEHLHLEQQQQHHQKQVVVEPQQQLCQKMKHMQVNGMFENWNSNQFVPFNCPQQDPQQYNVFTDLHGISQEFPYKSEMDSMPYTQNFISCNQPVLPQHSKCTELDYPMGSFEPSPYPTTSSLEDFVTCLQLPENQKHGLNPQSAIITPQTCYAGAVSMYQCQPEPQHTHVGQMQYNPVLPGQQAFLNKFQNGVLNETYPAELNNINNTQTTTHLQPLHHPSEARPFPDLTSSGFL

As for `CC(=O)c1ccccc1N`, the compound was called inactive in test [1], in test [2], in [3], in test [4], in test [5] and in test [6]. Further, the compound was classed as inactive in test [7], in [8], in test [9], in test [10], in test [11] and in test [12]. The call in test [13], in test [14], in test [15], in [16], in test [17] and in [18] was inactive. Further, the compound was classed as inactive in test [19].

With `CC1=CCC(=O)O1`, the compound was classed as inactive in [1], in test [2], in test [3], in test [4], in test [5] and in test [6]. In addition, the result in test [7], in [8], in test [9], in test [10], in [11] and in [12] was inactive. The outcome in test [13], in test [14], in test [15], in test [16], in [17] and in test [18] was inactive. The compound was called inactive in test [19].

As for `CN(C(=O)C(F)(F)C(F)(F)C(F)(F)F)[Si](C)(C)C`, the result in test [1], in test [2], in test [3], in test [20], in test [5] and in test [6] was inactive. For the same compound, the result in test [7], in test [8], in test [9], in test [10], in [11] and in test [12] was inactive. Besides, the call in [13], in test [14], in test [15], in test [16], in test [17] and in test [18] was inactive. In addition, the outcome in test [19] was inactive.

Usually AC50 stands for the concentration giving half of the maximal activity seen. For `CNS(=O)(=O)C(F)(F)C(F)(F)C(F)(F)C(F)(F)C(F)(F)C(F)(F)C(F)(F)C(F)(F)F`, the outcome in test [1], in test [2], in test [3], in test [5], in test [7] and in test [8] was inactive. The call in test [9], in [10], in test [11], in test [12], in test [13] and in test [14] was inactive. In addition, the outcome in test [15], in test [16], in test [17], in test [18] and in [19] was inactive. The AC50 in test [6] is 13.7 µM (active).

For `OCC1CCCO1` (stereo not given), the compound was classed as inactive in test [1], in test [2], in test [3], in test [4], in test [5] and in [6]. In addition, the call in test [7], in test [8], in test [9], in test [10], in test [11] and in test [12] was inactive. Further, the outcome in test [13], in [14], in test [15], in test [16], in [17] and in test [18] was inactive. In addition, in [19], the result was inactive.

With `O=C(O)C(F)(F)C(F)(F)C(F)(F)C(F)(F)C(F)(F)C(F)(F)C(F)F`, the result in test [1], in test [2], in test [3], in test [5], in [6] and in test [7] was inactive. The compound was classed as inactive in test [8], in test [9], in [10], in [11], in [12] and in [13]. The compound was classed as inactive in [14], in test [16], in test [17], in [18] and in test [19]. Also, the concentration at half-maximal activity (AC50) in test [15] was 64 µM (active).

Take `COCCOCCC[Si](C)(O[Si](C)(C)C)O[Si](C)(C)C`: the concentration at half-maximal activity (AC50) in test [1] is 0.437 µM (active); in test [6], 1.53 µM (active); in [7] it was 60.1 µM (active); in test [8] it was 9.13 µM (active); in test [9], 8.84 µM (active). In addition, the compound was classed as inactive in test [2], in test [3], in test [5], in test [10], in test [11] and in test [12]. Besides, the compound was called inactive in [13], in test [14], in [15], in test [16], in test [17] and in test [18]. Moreover, the outcome in test [19] was inactive.
